Structures are written as SMILES. About 14,000 (4.5%) of roughly 310,000 compounds showed an effect of 50% or more. Effects have a minus sign here. The full list was thinned out, with strong results kept by preference.
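Note: peak tail current of the secondary pulse compared with the same well before compound.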

This assay deals with human ether-à-go-go-related gene (hERG) potassium channel (human, UniProt Q12809). The assay can be described thus: primary screen, population patch clamp on CHO cells stably expressing hERG; higher = less effect of the substance.
Sequence of human ether-à-go-go-related gene (hERG) potassium channel (Q12809 whole entry, looked up): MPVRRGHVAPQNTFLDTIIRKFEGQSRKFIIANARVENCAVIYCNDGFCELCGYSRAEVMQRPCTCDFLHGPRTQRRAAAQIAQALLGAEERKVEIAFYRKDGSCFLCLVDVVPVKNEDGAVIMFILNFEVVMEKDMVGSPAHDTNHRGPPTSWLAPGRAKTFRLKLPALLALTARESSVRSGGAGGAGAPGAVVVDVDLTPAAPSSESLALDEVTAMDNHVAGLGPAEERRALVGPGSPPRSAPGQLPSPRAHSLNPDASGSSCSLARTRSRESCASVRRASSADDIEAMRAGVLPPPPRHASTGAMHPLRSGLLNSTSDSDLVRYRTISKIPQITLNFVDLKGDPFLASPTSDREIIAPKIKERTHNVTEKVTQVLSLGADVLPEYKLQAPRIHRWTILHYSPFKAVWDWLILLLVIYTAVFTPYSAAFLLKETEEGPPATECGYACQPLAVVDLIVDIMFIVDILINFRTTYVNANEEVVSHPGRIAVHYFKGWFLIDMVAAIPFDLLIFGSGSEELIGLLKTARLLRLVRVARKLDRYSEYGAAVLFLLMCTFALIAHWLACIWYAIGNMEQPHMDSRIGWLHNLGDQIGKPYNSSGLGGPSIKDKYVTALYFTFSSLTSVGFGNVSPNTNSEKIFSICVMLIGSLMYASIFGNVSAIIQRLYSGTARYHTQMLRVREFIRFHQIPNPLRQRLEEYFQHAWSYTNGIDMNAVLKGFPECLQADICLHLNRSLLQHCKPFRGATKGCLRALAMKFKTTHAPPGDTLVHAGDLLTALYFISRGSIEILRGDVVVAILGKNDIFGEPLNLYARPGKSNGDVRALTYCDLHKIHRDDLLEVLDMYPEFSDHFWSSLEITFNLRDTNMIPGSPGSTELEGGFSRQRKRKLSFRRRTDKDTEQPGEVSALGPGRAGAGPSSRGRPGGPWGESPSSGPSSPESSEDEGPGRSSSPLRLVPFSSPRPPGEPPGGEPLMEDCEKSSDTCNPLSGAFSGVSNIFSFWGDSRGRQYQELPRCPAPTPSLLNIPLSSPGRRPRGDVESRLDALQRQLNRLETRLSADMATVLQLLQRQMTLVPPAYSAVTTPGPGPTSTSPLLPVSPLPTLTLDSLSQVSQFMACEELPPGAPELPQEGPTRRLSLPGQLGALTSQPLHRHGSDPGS
On to `Cc1ccc(S(=O)(=O)N2CCCCC2)cc1C(=O)N(C)CCOc1ccccc1`, for which the “hERG current change (%, negative = inhibition) at 10uM” value amounted to -48%.

Consider `Cc1nnc(SCc2cc(=O)[nH]c(/N=C(\N)Nc3ccccc3Sc3ccccc3)n2)s1`, for which the “hERG current change (%, negative = inhibition) at 10uM” value was found to be -11.1%.

As to `O=C(Cn1nnc(-c2ccccc2NC(=O)c2ccccc2)n1)Nc1ccc2c(c1)OCCO2`, the “hERG current change (%, negative = inhibition) at 10uM” value was found to be 1.49%.

Take `CCc1c(C)nc2ncnn2c1N1CCC(C(=O)NCc2ccc3c(c2)OCO3)CC1`: the “hERG current change (%, negative = inhibition) at 10uM” value is on record as -68.7%.

With `Cc1ccc(CSc2nn3c(=O)c(C)nnc3s2)cc1`, the “hERG current change (%, negative = inhibition) at 10uM” value is -13.9%.

Consider `CN(c1ccccc1)S(=O)(=O)c1cccc(NC(=O)Cn2cnc3ccccc3c2=O)c1`, for which the “hERG current change (%, negative = inhibition) at 10uM” value is recorded as -48.3%.

Regarding `Cc1cccn2c(=O)c3cc(C(=O)NC4CCCC4)n(C)c3nc12`, the “hERG current change (%, negative = inhibition) at 10uM” value is 1.13%.

As to `COc1ccc(CNC(=O)c2cccnc2Sc2ccc(C)c(C)c2)cc1`, the “hERG current change (%, negative = inhibition) at 10uM” value amounted to 3.63%.

`C[C@]12C[C@H](O)[C@@H]3c4ccc(O)cc4CCC3[C@@H]1CCC2=O` (stereo partly drawn): the “hERG current change (%, negative = inhibition) at 10uM” value was determined as 9.39%.

As for `CN1CCc2c1nc1ccccc1c2NC(=O)CN1CCCC1`, the “hERG current change (%, negative = inhibition) at 10uM” value is given as -1.61%.

As for `CCOC(=O)C1(CC2CCCCO2)CCN(Cc2c(C)cc(C)cc2-n2cccn2)CC1` (stereo not drawn), the “hERG current change (%, negative = inhibition) at 10uM” value is given as -77.8%.

For the molecule `CCOc1cc2c(cc1OCC)C(c1ccc(OC)cc1)N(c1ccccc1)C(=O)C2` (stereo not drawn), the “hERG current change (%, negative = inhibition) at 10uM” value is -57.5%.

For the molecule `Cc1sc(NC(=O)c2sc3nc4c(C)cccc4cc3c2N)c(C#N)c1C`, the “hERG current change (%, negative = inhibition) at 10uM” value was 8.29%.

`Cc1cc(Cl)ccc1NC(=O)CN1C(=O)CSc2ccc(S(=O)(=O)N3CCOCC3)cc21`: the “hERG current change (%, negative = inhibition) at 10uM” value is on record as -18.7%.

Take `CN(C)C1=NC[C@H](Cc2ccccc2)N1CCC1CCCC1`: the “hERG current change (%, negative = inhibition) at 10uM” value came out at -43.5%.

Turning to `CCCn1c(=O)[nH]c(=O)c2c1nc(-c1ccc(C(F)(F)F)cc1)n2CCOC`, the “hERG current change (%, negative = inhibition) at 10uM” value is -4.45%.

As to `CCOC(=O)[C@H]1CCC[C@@H](NS(=O)(=O)c2ccc(NC(C)=O)cc2)C1`, the “hERG current change (%, negative = inhibition) at 10uM” value stood at 14.1%.

As to `COc1ccccc1NC(=O)Cn1cnc2c1c(=O)n(C)c(=O)n2C`, the “hERG current change (%, negative = inhibition) at 10uM” value is given as 17.9%.

`CCCOc1cc(C)c(S(=O)(=O)NC2CC(C)(C)NC(C)(C)C2)cc1C`: the “hERG current change (%, negative = inhibition) at 10uM” value is listed as -15%.

Take `CN(C)S(=O)(=O)c1ccc(N2CCCC2)c(C(=O)Nc2nc3ccc(F)cc3s2)c1`: the “hERG current change (%, negative = inhibition) at 10uM” value came out at -37.1%.

As for `Cn1c(SCC(=O)Nc2ncc(C(F)(F)F)cc2Cl)nnc1-c1ccc(Cl)cc1`, the “hERG current change (%, negative = inhibition) at 10uM” value stood at -30.8%.

With `O=C(CN1CCC(c2nc3ccccc3s2)CC1)NCc1cccs1`, the “hERG current change (%, negative = inhibition) at 10uM” value is -37.2%.

Regarding `O=C(C[n+]1ccccc1)N/N=C/c1ccccc1[N+](=O)[O-].[Cl-]`, the “hERG current change (%, negative = inhibition) at 10uM” value is recorded as 40.2%.

As for `c1ccc(C2CC(c3ccccc3)n3ncnc3N2)cc1` (stereo not drawn), the “hERG current change (%, negative = inhibition) at 10uM” value is -17.3%.

In the case of `O=C(CSc1ccc2nnc(-c3ccccn3)n2n1)Nc1ccc(F)cc1F`, the “hERG current change (%, negative = inhibition) at 10uM” value is on record as -30.4%.

For `CCOC(=O)CSc1nc2ccccc2c(=O)n1CCN1CCOCC1`, the “hERG current change (%, negative = inhibition) at 10uM” value is -50.3%.

Take `CCCNC(=S)N1CCC(C(=O)c2ccc3c(c2)OCCO3)CC1`: the “hERG current change (%, negative = inhibition) at 10uM” value is listed as -28.9%.

`O=c1c(-c2nnc(SCc3ccc(Cl)cc3)o2)cccn1Cc1ccccc1`: the “hERG current change (%, negative = inhibition) at 10uM” value is listed as -46.2%.

For `CCn1cc(C(=O)N2CCOCC2)c(=O)c2cc(S(=O)(=O)N(C)C3CCCCC3)ccc21`, the “hERG current change (%, negative = inhibition) at 10uM” value is 0.899%.

With `CCCc1cc(C(=O)NCc2ccco2)no1`, the “hERG current change (%, negative = inhibition) at 10uM” value is 9.57%.

Take `CCc1ccc(CNC(=O)C2CCCN(c3nn4c(=O)cc(C)nc4s3)C2)cc1` (stereo not drawn): the “hERG current change (%, negative = inhibition) at 10uM” value came out at -36.2%.

For the molecule `CCOc1cccc(CN2CCN(CCCc3ccccc3)C(CCO)C2)c1O` (stereo not drawn), the “hERG current change (%, negative = inhibition) at 10uM” value is on record as -76.3%.

Turning to `O=C(Cc1ccccc1)NN1C(=O)C2C3C=CC(C3)C2C1=O` (stereo not drawn), the “hERG current change (%, negative = inhibition) at 10uM” value was found to be 12.4%.

Regarding `O=C(Nc1nc(-c2ccc(F)cc2)cs1)c1cccc(N2C(=O)CCC2=O)c1`, the “hERG current change (%, negative = inhibition) at 10uM” value is reported as 9.67%.

For `COC(=O)c1ccc(CN2CCN(Cc3ccc(F)cc3)C(CCO)C2)cc1` (stereo not drawn), the “hERG current change (%, negative = inhibition) at 10uM” value was found to be 10.1%.

On to `CC(=O)N1c2c(cc(Br)cc2S(=O)(=O)NCc2ccc(C)cc2)CC1C` (stereo not drawn), for which the “hERG current change (%, negative = inhibition) at 10uM” value was -59.5%.

Take `N#CC1(NC(=O)CSc2nc3ccc([N+](=O)[O-])cc3s2)CCCCC1`: the “hERG current change (%, negative = inhibition) at 10uM” value is given as -69.5%.

For `O=C(CCc1ccncc1)N1CCCC(Nc2ccc(F)cc2)C1` (stereo not drawn), the “hERG current change (%, negative = inhibition) at 10uM” value is -13.9%.

Turning to `CCOC(=O)CC(NC(C)=O)c1ccc([N+](=O)[O-])cc1` (stereo not drawn), the “hERG current change (%, negative = inhibition) at 10uM” value is -1.79%.

Regarding `O=C(Cn1c(N2CCN(c3ccccc3)CC2)nc2ccccc21)c1ccccc1`, the “hERG current change (%, negative = inhibition) at 10uM” value is -16.1%.

Regarding `CCCCNC(=O)Cn1cnc2ccc(S(=O)(=O)N3CCC(C)CC3)cc2c1=O`, the “hERG current change (%, negative = inhibition) at 10uM” value is recorded as 2.68%.

With `O=S(=O)(Cc1ccccc1)N1CCn2c(nc3ccccc32)C1`, the “hERG current change (%, negative = inhibition) at 10uM” value is 9.91%.

Regarding `CC(C)NC(=O)COC(=O)CNC(=O)c1cc(Cl)cc([N+](=O)[O-])c1`, the “hERG current change (%, negative = inhibition) at 10uM” value is -0.0659%.

Regarding `CCOc1cc(/C=N\Nc2ncc(F)c(N3CCOCC3)n2)ccc1Oc1nc(Cl)ncc1F`, the “hERG current change (%, negative = inhibition) at 10uM” value is listed as -51.8%.

In the case of `CC(C)NC(=O)C1(O)c2ccccc2NC(=O)N1c1ccc(Cl)c(Cl)c1` (stereo not drawn), the “hERG current change (%, negative = inhibition) at 10uM” value is given as 9.1%.

Regarding `O=C(Oc1ccc2ccc(=O)oc2c1)c1ccco1`, the “hERG current change (%, negative = inhibition) at 10uM” value is on record as -73.1%.

For the molecule `O=C(O)c1ccc(NC(=S)NC(=O)c2ccc(-c3ccccc3)cc2)cc1`, the “hERG current change (%, negative = inhibition) at 10uM” value was 19.4%.

Consider `CC(C(=O)OCC(=O)c1ccccc1)N1C(=O)C2C3CCC(C3)C2C1=O` (stereo not drawn), for which the “hERG current change (%, negative = inhibition) at 10uM” value is on record as 10.5%.

Consider `O=C1CC2(CCCCCC2)Oc2ccccc21`, for which the “hERG current change (%, negative = inhibition) at 10uM” value is given as -6.74%.

As for `CC(CN1C(C)CCCC1C)OC(=O)c1ccccc1Cl` (stereo not drawn), the “hERG current change (%, negative = inhibition) at 10uM” value is given as -26.8%.

`OCCOCCn1c(CCNc2nc(-c3ccc(F)cc3)cs2)nc2cc(C(F)(F)F)ccc21`: the “hERG current change (%, negative = inhibition) at 10uM” value is recorded as -61.1%.

`COc1ccc(C(CC(=O)N2CCC3(CC2)OCCO3)NS(=O)(=O)c2ccc(F)cc2)cc1` (stereo not drawn): the “hERG current change (%, negative = inhibition) at 10uM” value was -2.22%.

With `CCN(CC(=O)NCc1cccs1)C(=O)CN(C)S(=O)(=O)c1ccc(C)cc1`, the “hERG current change (%, negative = inhibition) at 10uM” value is listed as -27.3%.

For `O=C(CCN1C(=O)/C(=C/c2ccccc2Cl)SC1=S)NNC(=O)c1ccccc1O`, the “hERG current change (%, negative = inhibition) at 10uM” value was -6.37%.

As to `CCN1/C(=C/c2ccc3cc(C)ccc3[n+]2CC)Sc2ccccc21.[I-]`, the “hERG current change (%, negative = inhibition) at 10uM” value is reported as -90.6%.

`COc1ccc(CCC(=O)N2CCCc3ccccc32)cc1`: the “hERG current change (%, negative = inhibition) at 10uM” value came out at 6.02%.

In the case of `c1ccc(-c2csc3ncnc(NCCCN4CCOCC4)c23)cc1`, the “hERG current change (%, negative = inhibition) at 10uM” value is -13.2%.

Values taken from PMC4336329 (PLoS ONE, 2015).
